Measurements: the supplement of paper PMC4709259
Structures can show the parent of a compound that is named as a salt. ± gives the standard deviation.

Tests used:
Jurkat [1] = assay: mean cell size (FSC-A) relative to DMSO control (fraction of control); higher = larger cells; details: 48 h
Procedure, shortened: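 Jurkat cells at 600 cells/µl were incubated for 1 h and then treated for 48h with the Enzo Screen-Well FDA Approved Drug Library v2.0 at 25µM, with DMSO at 0.9% (v/v) final. Compounds that reduced counts below 20% of controls were retested in 10-fold dilutions down to 25nM. Cell count and mean cell size, taken as forward scatter area, were measured by flow cytometry relative to solvent-only controls. Each plate carried 6-12 controls, and values are means of 3 biological replicates.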

Jurkat [2] = assay: cell count relative to DMSO control (fraction of control); higher = more cells (less growth inhibition); details: 48 h

SMILES | mean cell size (Jurkat [1]) | cell count (Jurkat [2])
NC(=O)N[C@@H](CCC(=O)O)C(=O)O [Carglumic Acid] (concentration: 25 µM) | 0.936 ± 0.037 | 0.806 ± 0.1
CC(=O)O[C@@]12CO[C@@H]1C[C@H](O)[C@@]1(C)C(=O)[C@H](O)C3=C(C)[C@@H](OC(=O)[C@H](O)[C@@H](NC(=O)OC(C)(C)C)c4ccccc4)C[C@@](O)([C@@H](OC(=O)c4ccccc4)[C@H]21)C3(C)C [Docetaxel (Taxotere)] (concentration: 25 nM) | 1.14 ± 0.035 | 0.518 ± 0.052
Cc1cc(C(=O)NNCc2ccccc2)no1 [Isocarboxazid] (concentration: 25 µM) | 0.965 ± 0.057 | 0.735 ± 0.1
O=c1[nH]cnc2c1ncn2[C@H]1CC[C@@H](CO)O1 [Didanosine] (concentration: 25 µM) | 0.9758 ± 0.0048 | 0.462 ± 0.15
CNCC[C@@H](Oc1ccccc1C)c1ccccc1 [Atomoxetine·HCl] (concentration: 25 µM) | 0.996 ± 0.05 | 0.81 ± 0.12
COc1cc(CNC(=O)CCCC/C=C/C(C)C)ccc1O [Capsaicin] (concentration: 25 µM) | 0.903 ± 0.021 | 0.901 ± 0.08
Nc1nc(N)c2nc(-c3ccccc3)c(N)nc2n1 [Triamterene] (concentration: 25 µM) | 1.21 ± 0.038 | 0.398 ± 0.082
CCCCCCCCCCC[C@@H](C[C@@H]1OC(=O)[C@H]1CCCCCC)OC(=O)[C@H](CC(C)C)NC=O [Orlistat (Tetrahydrolipstatin)] (concentration: 25 µM) | 0.808 ± 0.043 | 0.355 ± 0.074
CCCCS(=O)(=O)N[C@@H](Cc1ccc(OCCCCC2CCNCC2)cc1)C(=O)O [Tirofiban·HCl] (concentration: 25 µM) | 0.937 ± 0.023 | 1.01 ± 0.08
Cc1cnc(C(=O)NCCc2ccc(S(=O)(=O)NC(=O)NC3CCCCC3)cc2)cn1 [Glipizide] (concentration: 25 µM) | 1.09 ± 0.049 | 0.612 ± 0.11
CN[C@H]1CC[C@@H](c2ccc(Cl)c(Cl)c2)c2ccccc21 [Sertraline·HCl] (concentration: 2.5 µM) | 1.008 ± 0.0063 | 0.853 ± 0.12
O=C(O)P(=O)(O)O [Foscarnet·Na (Sodium Phosphonoformate Tribasic Hexahydrate)] (concentration: 25 µM) | 0.936 ± 0.065 | 0.59 ± 0.027
C=C[C@H]1CN2CC[C@H]1C[C@@H]2[C@@H](O)c1ccnc2ccc(OC)cc12 [Quinidine·HCl·H2O] (concentration: 25 µM) | 0.9234 ± 0.0047 | 0.665 ± 0.11
CN(C)c1nc(N(C)C)nc(N(C)C)n1 [Altretamine] (concentration: 25 µM) | 0.945 ± 0.019 | 0.555 ± 0.077
O=C(O)CCNC(=O)c1ccc(/N=N/c2ccc(O)c(C(=O)O)c2)cc1 [Balsalazide] (concentration: 25 µM) | 0.964 ± 0.013 | 0.669 ± 0.047
CC(C)OC(=O)C(C)(C)Oc1ccc(C(=O)c2ccc(Cl)cc2)cc1 [Fenofibrate] (concentration: 25 µM) | 1.01 ± 0.04 | 0.477 ± 0.067
CCN(CC)C(=S)SSC(=S)N(CC)CC [Disulfiram] (concentration: 25 µM) | 0.959 ± 0.051 | 0.559 ± 0.15
N=c1nc(N2CCCCC2)cc(N)n1O [Minoxidil] (concentration: 25 µM) | 1 ± 0.024 | 0.703 ± 0.083
CC1Cc2ccccc2N1NC(=O)c1ccc(Cl)c(S(N)(=O)=O)c1 (stereo not given) [Indapamide] (concentration: 25 µM) | 0.978 ± 0.023 | 0.497 ± 0.11
O=C1CCc2cc(OCCCCc3nnnn3C3CCCCC3)ccc2N1 [Cilostazol] (concentration: 25 µM) | 0.98 ± 0.044 | 0.819 ± 0.12
Cn1c2ncnc-2c(O)n(C)c1=O [Oxtriphylline] (concentration: 25 µM) | 0.953 ± 0.021 | 0.761 ± 0.13
CNCCC=C1c2ccccc2CCc2ccccc21 [Nortriptyline·HCl] (concentration: 25 µM) | 1.06 ± 0.025 | 0.498 ± 0.056
CCOC(=O)C1=C(COCCN)NC(C)=C(C(=O)OC)C1c1ccccc1Cl (stereo not given) [Amlodipine] (concentration: 25 µM) | 1.06 ± 0.053 | 0.268 ± 0.055
COc1cccc2c1C(=O)c1c(O)c3c(c(O)c1C2=O)C[C@@](O)(C(=O)CO)C[C@@H]3O[C@H]1C[C@H](N)[C@@H](O)[C@H](C)O1 [Epirubicin·HCl] (concentration: 250 nM) | 1.42 ± 0.022 | 0.206 ± 0.052
COC(=O)Nc1nc2cc(C(=O)c3ccccc3)ccc2[nH]1 [Mebendazole] (concentration: 250 nM) | 0.965 ± 0.029 | 0.686 ± 0.074
